This note sets out measurements from PubChem BioAssay (EPA / NIEHS).

A structure can be active in one record and inactive in another. Active and inactive are the calls of the source. How the source made its calls: active means hit-call score of the fitted dose curve at least 0.9, where 1 is the maximum; inactive means score below 0.9.

The experiment can be described thus: CCTE_Shafer_MEA_acute_burst_duration_mean: CCTE's Neural Acute Assay for Mean Burst Duration, Shafer Lab (AID 2284014). Here is the method:
CCTE_Shafer_MEA_acute assay is conducted using Axion Biosystems 48 well microelectrode array (MEA) plates and Maestro recording system. Each well of the MEA plate contains a grid of 16 microelectrodes embedded in the culture surface. Electrically active cells, such as neurons, can be cultured over the electrodes, and electrical activity in these cells can be recorded extracellularly. The spontaneous firing of neurons is captured from each electrode on a microsecond timescale providing both temporally and spatially precise data. […] The CCTE_Shafer_MEA_acute assay uses primary cultures of rat cortical neurons. As these cultures mature over time, neural networks develop functional activity and form cohesive networks in which electrical activity can be highly coordinated. Baseline 40-minute recordings are made on days post-plating 13 or 15, followed by a secondary 40-minute recording after chemical exposure.CCTE_Shafer_MEA_acute_burst_duration_mean is a component of the CCTE_Shafer_MEA_acute assay. It measures the average time from the first spike (action potential firing) to the last spike in a single-electrode burst (temporally-clustered group of spikes) during a recording in a microelectrode array (MEA) using Axion Biosystems Maestro 768 channel amplifier with the AxIS adaptive spike detector. The recordings before and after chemical treatment are used to calculate a percent change in the mean burst duration in each well.Data from the assay component CCTE_Shafer_MEA_acute_burst_duration_mean was analyzed into 1 assay endpoint. This assay endpoint, CCTE_Shafer_MEA_acute_burst_duration_mean, was analyzed in the negative analysis fitting direction relative to DMSO as the negative control and baseline of activity. Using a type of functional reporter, gain or loss-of-signal activity can be used to understand electrical activity.
Spontaneous activity in the cortical cultures was recorded using an Axion Biosystems Maestro 768 channel amplifier and Axion Integrated Studios (AxIS) v1.8 (or later) software. The amplifier recorded from all channels simultaneously (gain = 1200 x; sampling rate = 12.5 kHz/channel): raw signals were filtered with a Butterworth band-pass filter (300-5000 Hz), which filters out slower local field potentials leaving only fast potentials, i.e., "spikes", arising from extracellular currents associated with action potentials (Pine 2006; Wheeler and Nam 2011). On-line spike detection of filtered signals was conducted with the AxIS adaptive spike detector, using a threshold of 8x the root mean squared (rms) noise on each channel. Any electrodes with rms noise levels greater than 5 uV were grounded (e.g., no data were recorded). Once grounded, an electrode was grounded for the duration of the experiment. All recordings were conducted at 37 C. Wells were deemed usable if on the day of the exposure >/= 10 electrodes were active (defined as >/= 5 spikes/min). On DIV 13 or 15, a minimum of three wells from one cortical culture preparation were treated with each compound (0.03-40 uM). Prior to recording baseline activity, each mwMEA plate was placed in the Maestro at 37 C and allowed to sit for 20 min while firing rates stabilized. Baseline activity (40 min) was recorded before the addition of each compound. An additional 40 min of spontaneous activity was recorded in the presence of each compound. Changes in network parameters relative to baseline were assessed following compound treatment.
On to `CC1(C)C(C=C(Cl)Cl)C1C(=O)OC(C#N)c1ccc(F)c(Oc2ccccc2)c1` (stereo unspecified), for which the AC50 (usually the concentration at which the activity in the assay is half-maximal) was 1.66 µM (active) and the outcome was inactive.
Consider `CC(C)OC(=O)Nc1cccc(Cl)c1`, for which the result was inactive.
Turning to `CCC(C)(C)C(=O)OC1=C(c2ccc(Cl)cc2Cl)C(=O)OC12CCCCC2`, the compound was classed as inactive and the AC50 is 25.9 µM (active).
On the same counts, the results for `O=S1OCC2C(CO1)C1(Cl)C(Cl)=C(Cl)C2(Cl)C1(Cl)Cl` (stereo unspecified) are “inactive” and 0.269 µM (active).
Regarding `Oc1cc(Cl)ccc1Oc1ccc(Cl)cc1Cl`, the compound was called inactive.
As for `CC[C@H](C)[C@H]1O[C@]2(C=C[C@@H]1C)C[C@@H]1C[C@@H](C/C=C(\C)[C@@H](O[C@H]3C[C@H](OC)[C@@H](O[C@H]4C[C@H](OC)[C@@H](O)[C@H](C)O4)[C@H](C)O3)[C@@H](C)/C=C/C=C3\CO[C@@H]4[C@H](O)C(C)=C[C@@H](C(=O)O1)[C@]34O)O2` (tested in a mixture with another compound), the concentration at half-maximal activity (AC50) was 0.0208 µM (active).
Consider `CC(C)N(C(=O)COc1nnc(C(F)(F)F)s1)c1ccc(F)cc1`, for which the outcome was inactive.
Still for that read-out and setting: the value for `N#CN` was “inactive”; that for `O=[N+]([O-])/N=C1\NCCN1Cc1ccc(Cl)nc1` was “inactive”.
Same read-out and setting: under `Oc1ccc(Cl)cc1Cc1ccccc1` stands “inactive”; under `CCC(C)Nc1c([N+](=O)[O-])cc(C(C)(C)C)cc1[N+](=O)[O-]` (stereo unspecified), “inactive”.
Turning to `CCCN(CCOc1c(Cl)cc(Cl)cc1Cl)C(=O)n1ccnc1`, the AC50 is 29.5 µM (active).
With `O=C1c2ccccc2C(=O)N1SC(Cl)(Cl)Cl`, the call was inactive.
For `O=S(=O)(O)C(F)(F)C(F)(F)C(F)(F)C(F)(F)C(F)(F)C(F)(F)C(F)(F)C(F)(F)F`, the result was inactive.
With `ClC1C(Cl)C(Cl)C(Cl)C(Cl)C1Cl` (stereo unspecified), the AC50 is 20 µM (active).
On to `N#Cc1c(Cl)c(Cl)c(Cl)c(C#N)c1Cl`, for which the call was inactive.
Still for that read-out and setting: the value for `CCCN(CCC)c1c([N+](=O)[O-])cc(C(F)(F)F)cc1[N+](=O)[O-]` was “inactive”; that for `CNC(=O)/C=C(\C)OP(=O)(OC)OC` was “inactive”; that for `COP(=S)(OC)Oc1ccc(SC)c(C)c1` was “inactive”.
On to `O=C(O)CCCOc1ccc(Cl)cc1Cl`, for which the result was inactive.
As to `CNC(=O)CSP(=S)(OC)OC`, the compound was classed as inactive.
Take `Clc1ccccc1-c1nnc(-c2ccccc2Cl)nn1`: the compound was called inactive.
`C[C@H]1[C@H](c2ccc(Cl)cc2)SC(=O)N1C(=O)NC1CCCCC1`: the AC50 is 20 µM (active).
